Most compounds without a hit are left out; they make up all but 19% or so of the library.
TDP1 cell CPT: DT40-hTDP1 cell growth loss with CPT | Potency, µM (highest dose often 46.2 µM), inactives show at the highest dose activity change, negative = growth inhibition, hits mostly inhibitors | chicken DT40 Tdp1-/-;hTDP1 cells + 20 nM CPT, ATP luminescence, 48 h | 420,000 tested, 12% active; note: potency is the fitted concentration of half-maximal effect; nearly all actives have a fitted effect of over 55% in size
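Chicken DT40 Tdp1-/- cells stably complemented with human TDP1 were seeded at 400 cells/well in medium containing 20 nM camptothecin, exposed to pin-transferred compounds, and grown at 37 °C for at least 48 hr. Viability was read as ATP luminescence.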
HT1080 IDH1KD tx: HT-1080 IDH1 knockdown cell toxicity (counter line) | HT-1080 IDH1 knockdown viability, ATP luminescence, 48 h | Potency, µM (series often up to 46.1 µM), for the others: at the highest dose activity, negative = toxicity, usual class: cytotoxic | 360,000 tested, 2% active | AID 686971;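 note: potency is the fitted concentration of half-maximal effect; 0% = DMSO wells and -100% = cell-free medium wells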
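CellTiter-Glo luminescence after 48 h compound exposure at 37 degrees C of IDH1-knockdown HT-1080 cells in 5% FBS RPMI. %Activity scaled between DMSO wells and cell-free media wells, with curves fitted and assigned curve classes.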
IL1B secr inh: inhibitors of inflammasome signaling (IL-1 beta secretion). activity change, % at 57.5 µM. 360,000 tested, 4.7% active. THP-1 LPS/ATP IL-1B secretion, AlphaLISA, 16 h; hits give low values. AID 743279; in the data active = activity change below about -50%; inconclusive = mostly about -30% to -49%
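Secreted IL-1B measured by AlphaLISA bead assay after 16 h compound exposure of THP-1 cells; compounds (final up to 57.5 uM) added 1 h before LPS (250 ng/mL) and ATP (1.25 mM) stimulation; lower signal means less secretion.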
HT1080NT lethal: kills 2HG-producing HT-1080-NT fibrosarcoma cells; 360,000 tested, 1.6% active; HT-1080-NT fibrosarcoma viability, CellTiter-Glo ATP luminescence, 48 h; Potency, µM (titrated, usually from 46.1 µM), inactives show at the highest dose activity, negative = less viability, hits mostly cytotoxic; AID 686970;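 note: NT is the 2HG producing partner of a matched IDH1 knockdown line; potency is the fitted concentration of half-maximal effect; 0% = DMSO-treated cells and -100% = media-only wells without cells; nearly all actives have a fitted effect of over 55% in size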
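Compounds were tested in concentration-response format on HT-1080-NT cells for 48 hours at 37 degrees C. Cell viability came from CellTiter-Glo luminescence; curves were classified by r2, response magnitude and activity.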
TDP1 cell noCPT: qHTS for Inhibitors of human tyrosyl-DNA phosphodiesterase 1 (TDP1): qHTS in cells in absence of CPT. DT40 Tdp1-/- hTDP1 cells, no CPT, ATP luminescence, 48 h. Potency, µM (series often up to 46.2 µM), inactives show at the top dose activity change, negative = growth inhibition, actives largely listed as inhibitors. 420,000 tested, 15% active; note: potency is the fitted concentration of half-maximal effect; nearly all actives have a fitted effect of over 55% in size
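Chicken DT40 Tdp1-/- cells complemented with human TDP1, screened without camptothecin (DMSO vehicle only), 400 cells/well. Compounds pin-transferred, cells incubated at 37 °C for at least 48 hr. Growth read as ATP-dependent luminescence (CellTiter-Glo, 30 min at RT).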
Active calls of the source: *; ! = not confirmed by another sample. Unless noted, calls come from the whole dose curve; as a rule, active = well fitted curve in the direction sought with a large enough effect; inconclusive = small, poorly fitted or top-dose-only effect, or another doubt; inactive = no such curve, though single readings can be large; an effect the other way counts as inactive or inconclusive. Unless noted, % is set by controls: 0 for no effect and ±100 for the full control effect.

CCOC1=C2CN(S(=O)(=O)c3ccc(C)cc3)[C@H](c3ccccc3)C[C@@H]2N(S(=O)(=O)c2ccc(C)cc2)[C@H](c2ccccc2)C1 was read as TDP1 cell CPT -6%, HT1080 IDH1KD tx 16%, IL1B secr inh -9, HT1080NT lethal 26% and TDP1 cell noCPT -18%.
`O=Nc1c(O)[nH]c2ccc(Cl)c(Cl)c12` gave TDP1 cell CPT inconclusive, HT1080 IDH1KD tx inconclusive, IL1B secr inh -95*, HT1080NT lethal inconclusive and TDP1 cell noCPT inconclusive.
`CC(C)(C)c1nc2cc(Cl)c([N+](=O)[O-])cc2o1` gave TDP1 cell CPT inconclusive, HT1080 IDH1KD tx inconclusive, IL1B secr inh inconclusive, HT1080NT lethal -28% and TDP1 cell noCPT 23µM*.
O=C(Nc1ccc(C(=O)N2CCC(O)(c3ccc(Cl)c(C(F)(F)F)c3)CC2)cc1)c1ccc(Br)o1 was read as TDP1 cell CPT inconclusive, HT1080 IDH1KD tx -8%, IL1B secr inh -61*, HT1080NT lethal -17% and TDP1 cell noCPT 18µM*.
`O=C(CNC(=O)c1ccc(Br)o1)NNC(=O)c1ccccc1F` gave TDP1 cell CPT 3%, HT1080 IDH1KD tx 9%, IL1B secr inh 0, HT1080NT lethal 1% and TDP1 cell noCPT 6%.
`Cc1cc(C(=O)CCl)c(C)n1-c1cccc([N+](=O)[O-])c1` gave TDP1 cell CPT 1.5µM*, HT1080 IDH1KD tx inconclusive, IL1B secr inh -100*, HT1080NT lethal inconclusive and TDP1 cell noCPT 2.3µM*.
`CCN1CCN(Cc2ccc(NC(=O)c3cc(NC(=O)c4cc5cccc(OC)c5o4)cc(OC)c3)cc2C(F)(F)F)CC1` gave TDP1 cell CPT 5.8µM*, HT1080 IDH1KD tx inconclusive, IL1B secr inh -107*!, HT1080NT lethal inconclusive and TDP1 cell noCPT 4.6µM*.
`CCCN(CC1CC1)C(=O)COC(=O)c1[nH]c(C)c(C(=O)OCC)c1C` gave TDP1 cell CPT inconclusive, HT1080 IDH1KD tx 3%, IL1B secr inh -2, HT1080NT lethal 10% and TDP1 cell noCPT inconclusive.
For CCN(CC)S(=O)(=O)c1cc(NC(=O)c2cc([N+](=O)[O-])ccc2N2CCOCC2)ccc1C the results were TDP1 cell CPT inconclusive, HT1080 IDH1KD tx -15%, IL1B secr inh inactive, HT1080NT lethal -14% and TDP1 cell noCPT 16µM*.
For Cc1c2c(c(C)n1C)C(C(=O)NC1CCCCC1)N(Cc1ccccc1)C2=O (centres undefined) the results were TDP1 cell CPT -14%, HT1080 IDH1KD tx 14%, IL1B secr inh -13, HT1080NT lethal 11% and TDP1 cell noCPT -21%.
Screening CCCOc1ccc(CCCN=C(N)N)cc1Cl returned TDP1 cell CPT 2.1µM*, HT1080 IDH1KD tx 21µM*, IL1B secr inh -90*, HT1080NT lethal inconclusive and TDP1 cell noCPT 2.1µM*.
Cc1cccc(CN2CCC(CNC(=O)Nc3ccccc3F)CC2)c1 was read as TDP1 cell CPT -24%, HT1080 IDH1KD tx -2%, IL1B secr inh -11, HT1080NT lethal -7% and TDP1 cell noCPT -29%.
O=C(NCC1CCCO1)C(C(=O)c1ccc(F)cc1)n1ccccc1=O (centres undefined) was read as TDP1 cell CPT inconclusive, HT1080 IDH1KD tx 1%, IL1B secr inh -8, HT1080NT lethal 1% and TDP1 cell noCPT 23µM*.
`COC(=O)C[C@H]1CC[C@H](NC(=O)Nc2ccccc2OC)[C@@H](CO)O1` gave TDP1 cell CPT -3%, HT1080 IDH1KD tx 9%, IL1B secr inh -10, HT1080NT lethal 22% and TDP1 cell noCPT -8%.
Screening CCOC(=O)CNC(=O)CSc1nnc(CCc2nc3ccccc3[nH]2)n1C returned TDP1 cell CPT 4%, HT1080 IDH1KD tx 1%, IL1B secr inh 20, HT1080NT lethal 7% and TDP1 cell noCPT 4%.
Screening Cc1ccc(S(=O)(=O)NN=Cc2ccco2)cc1 returned TDP1 cell CPT 3%, HT1080 IDH1KD tx 10%, IL1B secr inh -13, HT1080NT lethal 11% and TDP1 cell noCPT -4%.
Screening CCOC(=O)N1CCN(C(=O)c2cn(C)c3ccc(S(=O)(=O)N4CCOCC4)cc3c2=O)CC1 returned TDP1 cell CPT -2%, HT1080 IDH1KD tx 5%, IL1B secr inh 4, HT1080NT lethal 3% and TDP1 cell noCPT -4%.
`COc1ccc(CN(C(C)=O)c2cc(C)c([N+](=O)[O-])cc2OC)cc1OC` gave TDP1 cell CPT -17%, HT1080 IDH1KD tx 0%, IL1B secr inh -24, HT1080NT lethal -1% and TDP1 cell noCPT inconclusive.
`CCCCn1c(CCCNC(=O)c2ccco2)nc2ccccc21` gave TDP1 cell CPT inconclusive, HT1080 IDH1KD tx -1%, IL1B secr inh 36, HT1080NT lethal -9% and TDP1 cell noCPT 15µM*.
Screening CCc1cnc2c(c1SCC(=O)Nc1ccc(C(=O)OC)cc1)c(=O)n(C)c(=O)n2C returned TDP1 cell CPT 1% and TDP1 cell noCPT -19%.
For O=c1[nH]cc(S(=O)(=O)NCc2ccccc2)c(=O)[nH]1 the results were TDP1 cell CPT -9%, HT1080 IDH1KD tx 7%, IL1B secr inh 1, HT1080NT lethal 3% and TDP1 cell noCPT 32%.
CCCCCCCCN1C(=O)C(O)=C(C(C)=O)C1c1ccccn1 (centres undefined) was read as TDP1 cell CPT -18%, HT1080 IDH1KD tx 3%, IL1B secr inh 39, HT1080NT lethal -1% and TDP1 cell noCPT inconclusive.
For COCCCN1C(=O)C(CC(=O)NCCCN(C)C)CC(C(=O)N(C(C)C)C(C)C)=C1C (centres undefined) the results were TDP1 cell CPT -5%, HT1080 IDH1KD tx 18%, IL1B secr inh 11, HT1080NT lethal 15% and TDP1 cell noCPT 15%.
For COc1ccc(Cl)cc1S(=O)(=O)N(C)CC(=O)NCc1ccc2c(c1)OCO2 the results were TDP1 cell CPT 3%, HT1080 IDH1KD tx -2%, IL1B secr inh -2, HT1080NT lethal -1% and TDP1 cell noCPT -3%.
For Oc1cc(-c2ccccc2)c2ccccc2c1 the results were TDP1 cell CPT 18µM*, HT1080 IDH1KD tx inconclusive, IL1B secr inh -113*, HT1080NT lethal inconclusive and TDP1 cell noCPT inconclusive.
For Cc1cnc(CNc2ncncc2-c2c(C)noc2C)cn1 the results were TDP1 cell CPT 3.7µM* and TDP1 cell noCPT 2.6µM*.
Screening COc1ccc(-c2cc(C(=O)OCC(=O)N3CCOCC3)c3ccccc3n2)cc1 returned TDP1 cell CPT -15%, HT1080 IDH1KD tx -16%, IL1B secr inh -54*, HT1080NT lethal -1% and TDP1 cell noCPT inconclusive.

Compound activity as filed in PubChem BioAssay.
